VACV Venus inh: qHTS for Stage-Specific Inhibitors of Vaccinia Orthopoxvirus: Venus Reporter Primary qHTS; Vaccinia virus Venus reporter expression, fluorescence; Potency, µM (titrated, usually from 36.5 µM), inactives show at the top dose activity change, negative = inhibition, most hits filed as inhibitors; 330,000 tested, 0.46% active; calls by dose curve; tested in A549 cells; further: potency means the concentration at half of the fitted maximal effect; nearly all actives have a fitted effect of over 30% in size
HCMV inh: qHTS Assay for inhibitors of the human cytomegalovirus (HCMV); HFF cells, HCMV-luciferase reporter, 72 h; stronger effect = lower value; activity change, negative = inhibition, % at 57.5 µM; 410,000 tested, 4.5% active; AID 1259415, 2018; in the data active means activity change below about -60%; inconclusive means no clear call, values can overlap the other calls; inactive means above about -39%
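After 16 h attachment at 37C, HFF cells received test compound and HCMV-luciferase (1 PFU/cell); reporter luminescence read 72 h later, data normalized against buffer-only and known inhibitor Salinomycin.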
Vaccinia mCherry: qHTS for Stage-Specific Inhibitors of Vaccinia Orthopoxvirus: mCherry Reporter Primary qHTS. Vaccinia virus mCherry reporter infection, fluorescence. Potency, µM (highest dose often 36.5 µM), without a hit: at the top dose activity change, negative = inhibition, usual class: inhibitors. 310,000 tested, 0.63% active; calls by dose curve; tested in A549 cells; further: potency means the concentration at half of the fitted maximal effect; nearly all actives have a fitted effect of over 35% in size
FMDV antiviral: High Throughput Screening for Foot and Mouth Disease Virus Antivirals; FMDV antiviral cell-based qHTS; Potency, µM (doses to about 57.9 µM), inactives show at the highest dose activity change, negative = inhibition, most hits filed as inhibitors; 410,000 tested, 1.2% active; calls by dose curve; tested in HEK293T cells; further: read-out not given here; potency means the concentration at half of the fitted maximal effect; nearly all actives have a fitted effect of over 45% in size
LASV entry inh: qHTS for Inhibitors of binding or entry into cells for Lassa Virus. AID 540256, 2011. Potency, µM (titrated, usually from 37.9 µM), for inactives: at the top dose activity change, negative = inhibition, most hits filed as inhibitors. 300,000 tested, 1.2% active. Lassa virus pseudotype entry inhibition, cell reporter; calls by dose curve; tested in HEK293 cells; further: potency means the concentration at half of the fitted maximal effect; nearly all actives have a fitted effect of over 50% in size
Marburg entry inh: qHTS for inhibitors of binding or entry into cells for Marburg Virus. 300,000 tested, 1.8% active. AID 540276, 2011. Marburg virus pseudotyped entry inhibition, cell reporter. Potency, µM (doses to about 37.8 µM), for the others: at the highest dose activity change, negative = inhibition, most hits filed as inhibitors; calls by dose curve; tested in HEK293 cells; further: potency means the concentration at half of the fitted maximal effect
* = called active by the depositor; i = inactive; ? = inconclusive; / = not tested or not shown; ! = not confirmed by another sample; [ ] = dose if it differs, or a comment. In the library only some 6.5% were active in any assay of this set; here they are far more common. On the % scale 0 is the no-effect control and ±100 the full control effect.

SMILES	VACV Venus inh	HCMV inh	Vaccinia mCherry	FMDV antiviral	LASV entry inh	Marburg entry inh
CCC[C@H](CN[C@@H](CNC)[C@H](C)CC)NCCc1cc(C(F)(F)F)cc(C(F)(F)F)c1	20µM*	-78*	?	?	/	/
O=C(O)c1cc2cccc([N+](=O)[O-])c2[nH]1	-7%	/	-4%	/	/	/
COc1ccccc1CN1C[C@@H]2C[C@@H](c3ccc(C)c(C)c3)N3CCC[C@@]23C1=O	-1%	-37	?	34%	1%	?
COc1cccc(NC(=O)CSC2=Nc3ccccc3C3=NC(CCC(=O)NCCc4ccccc4)C(=O)N23)c1 (stereo not given)	?	-68*	?	?	-10%[46.1 µM]	/
Nc1ncnc2c(C3OC(CO)C(O)C3O)c[nH]c12 (stereo not given)	0.25µM*	-98*	0.28µM*	0%	?	?
C=CCSC(=C(C#N)C#N)c1cc2c([nH]1)CCCC2	1%	-20	/	11µM*	11µM*	?
CCCCN1C(C)=CC(=C2C(=O)c3ccccc3C2=O)C=C1C	1%	35	-11%	-44%	?	?
CCCNC(=O)N1[C@@H]2Cn3c(cccc3=O)[C@H]1[C@@H](C(=O)OC)[C@@H]2CO	/	8	/	/	/	/
COc1cccc(C(=O)Nc2sc3c(c2C(=O)O)CCCC3)c1	?	18	?	32%	10µM*	11µM*
COc1ccc(-c2nnc(SCC(=O)c3ccc([N+](=O)[O-])cc3)o2)cc1OC	4%	-3	-8%	-7%	25%[46.1 µM]	-3%[46.1 µM]
CSc1ccccc1NC(=O)COc1ccc(Cl)cc1Cl	-17%	?	-6%	-2%	19%	?
Cc1ccc(S(=O)(=O)Nc2c(C)n(C)n(-c3ccccc3)c2=O)cc1	-6%	-98*!	4%	-6%	?	1%[46.1 µM]
CC(N)C(=O)OC(C)(C)Cc1ccc(Cl)cc1 (stereo not given)	-13%	-19	-2%	-14%	?	10µM*!
Cc1cccc(-c2ccc3ncnc(NCc4cccs4)c3c2)c1	/	-76*	/	25µM*	/	/
CCOC(=O)C(C)Oc1cccc2c(=O)n(CC(=O)NCCc3ccccc3)ccc12 (stereo not given)	-20%	0	-19%	-17%	/	/
CCC(C)(C)NC(=O)C(c1ccc(OC)cc1)N(C(=O)CCC(=O)Nc1cc(C)on1)c1cccc(F)c1 (stereo not given)	-15%	1	-7%	-15%	7.1µM*	?
CCCC(=O)Nc1nnc([C@H]2C[C@H](O)[C@@H](CO)O2)s1	-7%	-96*	6%	-8%	/	/
CC(=O)[C@]12C[C@]3(C)CCCN(C(=O)N[C@@H]1c1ccccc1)C32 (stereo not given in full)	/	/	/	/	?	10%[14.2 µM]
c1ccc(N2CCN(Cc3ccnc4ccccc34)CC2)cc1	/	-83*	/	-4%	-25%	?
CCOC(=O)c1ccccc1NC(=O)CSc1nc2ncccc2[nH]1	-1%	-30	-3%	-16%	4%[46.1 µM]	/
CCOC(=O)c1c(C)n(-c2ccccc2)c2ccc(OC(=O)c3cccc(C)c3)cc12	5%	-5	-9%	9%	12%[46.1 µM]	/
CCN(C(=O)CCS(=O)(=O)c1cccc2nonc12)c1ccc(C)c(C)c1	-20%	-19	-12%	13%	-7%	?
CCOC(=O)C1=C(c2ccccc2)N=c2s/c(=C\c3ccc(O)cc3)c(=O)n2C1c1cccs1 (stereo not given)	i	45	54%	25µM*	16µM*	?
NS(=O)(=O)c1ccc(N=Nc2c(O)[nH]c3ccc(C(=O)NCCCn4ccnc4)cc23)cc1	/	/	/	/	3.1µM*	/
Cc1nn(C)cc1CNC(=O)c1cc2n(n1)C(C(F)(F)F)CC(c1cccs1)N2 (stereo not given)	-7%	?	i	/	?	-2%
CCCC(C)C(=O)Nc1ncc(S(=O)(=O)c2ccc([N+](=O)[O-])cc2)s1 (stereo not given)	?	-21	2.5µM*	?	?	-46%[46.1 µM]

Assay outcomes (PubChem BioAssay)
